TDP1 inh – inhibitors of human tyrosyl-DNA phosphodiesterase TDP1; Q9NUW8; recombinant TDP1, AlphaScreen DNA substrate cleavage; Potency, µM (doses to about 130 µM), without a hit: top-dose activity change, negative = inhibition, usual class: inhibitors; 350,000 compounds, 0.28% hits; note: nearly all actives have a fitted effect of over 40% in size
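Steps: enzyme plus compound, 15 min RT; add biotin/phosphotyrosine-FITC oligonucleotide (15 nM final), react 5 min; add donor/acceptor beads (10 ug/ml final), 10 min; read AlphaScreen. Tdp1 at 1 nM final.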
GCN5L2 inh – inhibitors of human GCN5L2 histone acetyltransferase | Potency, µM (doses to about 58.9 µM), for inactives: top-dose activity change, negative = inhibition, usual class: inhibitors | GCN5L2 HAT assay, ThioGlo1 CoA-SH fluorescence | 390,000 compounds, 0.21% hits
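GCN5L2 (20nM final) in 50mM HEPES, 0.1mM EDTA pH 7.5, 0.01% Tween-20 was preincubated 15 min at room temperature with compound, then given ThioGlo1 (50uM), H3(1-25) peptide (75uM) and acetyl-CoA (70uM); CoA-thiol fluorescence (Ex340/Em540) was read at 0 and 20 min.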
PLK1 PBD inh – PLK1 (human) polo-box domain binding inhibition; 360,000 compounds, 2.8% hits; Plk1 PBD binding of FITC phosphopeptide, fluorescence polarization; Potency, µM, for the others: max response, negative = inhibition, most hits filed as inhibitors; AID 720504; note: series mostly up to about 57 µM; nearly all actives have a fitted effect of over 65% in size
DT40 TDP1 no CPT – qHTS for Inhibitors of human tyrosyl-DNA phosphodiesterase 1 (TDP1): qHTS in cells in absence of CPT | DT40 Tdp1-/- hTDP1 cells, no CPT, ATP luminescence, 48 h | Potency, µM (series often up to 46.2 µM), for the others: at the top dose activity change, negative = growth inhibition, hits mostly inhibitors | 420,000 compounds, 15% hits | AID 686978, 2013; note: nearly all actives have a fitted effect of over 55% in size
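Compound effects on proliferation are scored in DT40 Tdp1-/-;hTDP1 cells in the absence of CPT. ATP levels (CellTiter-Glo luminescence) are recorded after a ≥48 hr, 37 °C incubation.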
VDR inhibitor – vitamin D3 receptor (human) inhibition; Potency, µM, for inactives: max response, negative = inhibition, usual class: inhibitors; 400,000 compounds, 0.93% hits; P11473; AID 504847; VDR-SRC2-3 peptide fluorescence polarization, 2 h
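The screen uses fluorescence polarization to detect compounds that interfere with recruitment of the SRC2-3 coactivator peptide to VDR; plates are read after 2 h at room temperature.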
DT40 TDP1 CPT – DT40-hTDP1 cell growth loss with CPT; 420,000 compounds, 12% hits; AID 686979; chicken DT40 Tdp1-/-;hTDP1 cells + 20 nM CPT, ATP luminescence, 48 h; Potency, µM (top dose mostly 46.2 µM), for the others: at the top dose activity change, negative = growth inhibition, hits mostly inhibitors; note: nearly all actives have a fitted effect of over 55% in size
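Cell growth measured by CellTiter-Glo luminescence after a minimum 48 h, 37 C compound exposure with 20 nM CPT in Tdp1-knockout DT40 cells stably expressing hTDP1, seeded 400/well; qHTS titration format.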
The depositor's hits bear a star; ? = inconclusive; nt = not tested or not shown; [ ] = another dose, or the depositor's remark. Hits are enriched below; roughly 18% of the tested compounds scored in any of these assays. Calls come from the whole dose curve; as a rule, active = well fitted curve in the direction sought with a large enough effect; inconclusive = small, poorly fitted or top-dose-only effect, or another doubt; inactive = no such curve, though single readings can be large; an effect the other way counts as inactive or inconclusive. % is set by controls: 0 for no effect and ±100 for the full control effect; potency is the fitted concentration of half-maximal effect.

SMILES	TDP1 inh	GCN5L2 inh	PLK1 PBD inh	DT40 TDP1 no CPT	VDR inhibitor	DT40 TDP1 CPT
CCC(C)NC(=O)c1ccc(CS(=O)(=O)c2ccc(OC)cc2)o1 (centres undefined)	3%	-6%	-8%	-7%	13%	-17%
CCC1(C)Cc2c(C#N)c(N)n(N)c(=S)c2CO1 (centres undefined)	7%[56.1 µM]	-4%	27µM*	-19%	-20%	-18%
CC(Sc1ncnc2sc(-c3ccccc3)cc12)C(=O)N1CCNC1=O (centres undefined)	1%	-12%	6%	?	13%	18µM*
Cc1ccc(-c2nnc(SCC(=O)NCCC(C)C)nc2-c2ccc(C)cc2)cc1	8%	-7%	nt	13µM*	10%	5.8µM*
CN(C)c1ccc(C(=O)C=Cc2ccc([N+](=O)[O-])cc2)cc1	nt	nt	0%	?	nt	-25%
CC(=O)Oc1ccc(/C=C2\N=C(C3CCCCC3)OC2=O)cc1	1%	-5%	-19%	?	79µM*	?
O=c1cnc2cnc(Oc3ccccc3)nc2n1Cc1ccc(F)cc1	nt	-1%	nt	?	?	?
CC1CCCN(C(=O)c2ccc(S(=O)(=O)N3CCC(c4nc5ccccc5s4)CC3)cc2)C1 (centres undefined)	nt	nt	-2%	6.5µM*	-5%	12µM*
CCOC(=O)C1(Cc2cccc(Cl)c2)CCCN(C(=O)c2cn[nH]c2)C1 (centres undefined)	2%	-2%	1%	0%	-8%	-18%
O=C(Nc1cccc2cccnc12)c1ccc(Br)cc1	nt	nt	nt	nt	11%	nt
Cc1ccc(-c2nnn(CC(=O)N3CCCc4ccccc43)n2)cc1	-2%	49%	-4%	-21%	19%	?
CCOC(=O)c1ccc(NC(=O)CCc2nc(-c3ccc(C)cc3)no2)cc1	1%	-9%	-2%	21µM*	-3%	?
Cc1nc(-c2ccc(C)c(N3CCN(C(=O)Nc4cccc(Cl)c4C)CC3)c2)no1	-7%	0%	nt	16µM*	0%	?
CCNC(=O)NC(=O)COC(=O)c1ccccc1SCC(=O)NC(=O)NCC	1%	-10%	2.7µM*	15µM*	?	21µM*
CCCCCCCCCCCCCCCC(=O)N[C@H](CN1CCOCC1)[C@H](O)c1ccccc1	10%	-2%	nt	-14%[4.12 µM]	0%	-19%[4.12 µM]
COc1ccc(NC(=O)CCNS(=O)(=O)c2ccccc2F)cc1S(N)(=O)=O	6%[0.0935 µM]	0%	0%	3%	9%	-5%
COc1cccc(Sc2nc(N(C)C)ncc2S(=O)(=O)c2ccc(Cl)cc2)c1	nt	nt	nt	?	12%	?
COc1cc2[nH]c(=S)nc(Nc3ccc(NC(C)=O)cc3)c2cc1OC	0%	-14%	30µM*	12%	?	?
COCC(C)N1CCC(n2nccc2NC(=O)CCCc2ccccc2)CC1 (centres undefined)	0%	-17%	-10%	8%	1%	-18%
COc1ccccc1NC(=O)c1cnc(SCC(=O)N2CCOCC2)n(C)c1=O	-5%	-8%	nt	?	4%	?
FC(F)(F)c1ccc(CN2C[C@@H]3C(c4ccc(Cl)nc4)C4(c5ccccc5)CC3(C4)[C@H]2c2ccccc2)cc1 (some centres undefined)	5%	2%	-4%	?	13%	?
COc1cccc(Cn2c(C(C)n3c(-c4cnccn4)nc4ccccc43)nc3ccccc32)c1 (centres undefined)	nt	nt	-11%	21µM*	nt	?
C=C(C)CSc1nc2sc3c(c2c(=O)n1-c1ccc(C)cc1)CCN(C)C3	nt	-25%	-13%	12µM*	-3%	18µM*
CC(=O)c1ccc2noc(-c3ccc(Cl)cc3)c2c1	0%	-7%	-10%	0%	5%	-1%
COc1ccc2[nH]c3c(c2c1)CCN1C(=O)C(CC(=O)NC(C)(C)C)C[C@H](C(=O)N2CCOCC2)[C@@]31CCC1CCCC1 (some centres undefined)	2%[56.1 µM]	0%	-14%	-26%	-13%	-29%
C=C(c1ccc2ccccc2n1)c1cccs1	nt	nt	nt	14µM*	nt	11µM*
CCOc1ccccc1C(=O)N/N=C/c1ccoc1	50µM*	-4%	-9%	20%	10%	7%
O=Nc1ccc2oc(=O)ccc2c1	23%[56.1 µM]	?	nt	nt	13µM*	nt
